This note sets out measurements from PubChem BioAssay (NCATS).

The structures appear in SMILES notation. Records with an inconclusive call do not appear. A call without a number means that no potency is given here. Activity calls are given as the source filed them. The call rests on the fitted dose curve; in most records, active means well fitted inhibition curve with a large enough effect; inconclusive means small, poorly fitted or top-dose-only effect; inactive means no such curve, though single readings can be large or run the other way.

In experiment [1] the test system is Zika virus NS2B-NS3 protease (unlinked complex). As to the kind of experiment: Primary screen GU Rhodamine qHTS for Zika virus inhibitors: Unlinked NS2B-NS3 protease assay (AID 1347159). Further: nearly all actives have a fitted effect of over 60% in size. The gist of the method:
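Noncovalent NS2B hydrophilic domain–NS3 protease domain complex (25 nM) preincubated 15 min at room temperature with compounds (up to 114 microM) in 10 mM Tris-HCl pH 8.0, 0.01% Tween 20; 1.5 microM Rhodamine110 substrate added, fluorescence change over 15 min fitted to Hill equation.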

Experiment [2] relates to Zika virus NS2B-NS3 protease (linked construct). The experiment in a line: Primary screen NINDS Rhodamine qHTS for Zika virus inhibitors (AID 1347160). Further: nearly all actives have a fitted effect of over 55% in size. The gist of the method:
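Purified linked NS2B-NS3 protease (NS2B hydrophilic domain joined to NS3 protease by flexible linker), 25 nM in 10 mM Tris-HCl pH 8.0, 0.01% Tween 20. Compounds titrated, 15 min preincubation at room temperature; 1.5 microM Rhodamine110 substrate, FITC fluorescence change over 15 min.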
Background: Quantitative high-throughput screening tests each substance at several concentrations.
Potency means the concentration at half of the fitted maximal effect.

For `Clc1ncoc1-c1c[nH]c2ccccc12`, the Potency entry in experiment [1] and in experiment [2] was “inactive” throughout.
As to `CCCOc1ccc(S(=O)(=O)N2CCN(CCO)CC2)cc1-c1nc2c(CCC)cn(CC)c2c(=O)[nH]1`, the Potency result in experiment [1] and in experiment [2] was “inactive” each time.
In the case of `CCNc1nc(Nc2cc(F)c(C(=O)N3CCOCC3)cc2OC)ncc1C(F)(F)F`, the Potency result in experiment [1] and in experiment [2] was “inactive” each time.
Consider `COc1ccncc1C(=O)NC(=O)Nc1ccc(-c2ccccc2)c(C(F)(F)F)c1`, for which the Potency result in experiment [1] and in experiment [2] was “inactive” each time.
For `COC(=O)CC[C@@H](C)C1CCC2C3CCC4C[C@H](OC(C)=O)CCC4(C)C3C[C@H](O)C21C` (some centres not stated), the Potency entry in experiment [1] and in experiment [2] was “inactive” in each case.
Take `COc1ccc(-c2ccc3c(N4CCOCC4C)nc(N4CCOCC4C)nc3n2)cc1CO` (configuration not stated): the Potency entry in experiment [1] and in experiment [2] was “inactive” in each case.
Take `CCN(Cc1ccccc1)C(=O)Cn1c(=O)n(C)c2cnc(-c3ccccc3)nc21`: the Potency result in experiment [1] and in experiment [2] was “inactive” throughout.
On to `C/C1=C\[C@@H](C)C[C@@H](C)[C@@H](Cc2cnco2)OC(=O)/C(C)=C/[C@@H](C)C[C@@H](C)[C@@H](Cc2cnco2)OC1=O`, for which the Potency result in experiment [1] and in experiment [2] was “inactive” each time.
Turning to `COc1cc(C#N)ccc1S(=O)(=O)Nc1ccc2c(c1)cc(C)c(=O)n2C`, the Potency entry in experiment [1] and in experiment [2] was “inactive” throughout.
Consider `CN1CCN(c2ccc(OC(F)(F)F)c(Nc3ncc4c(n3)-c3c(c(C(N)=O)nn3CCO)CC4)c2)CC1`, for which the Potency result in experiment [1] and in experiment [2] was “inactive” each time.
On to `CC(C)c1ccc(NC(=O)Cn2cnc3c2c(=O)n(C)c(=O)n3C)cc1`, for which the Potency result in experiment [1] and in experiment [2] was “inactive” throughout.
As for `COc1cc2c(Nc3cc(F)c(Cl)c(Cl)c3)ncnc2cc1OCC1CCCN(C)CCC1`, the Potency result in experiment [1] and in experiment [2] was “inactive” each time.
As to `COc1ccc(CCCN2CCC(COC(c3ccccc3)c3ccccc3)CC2)cc1`, the Potency result in experiment [1] and in experiment [2] was “inactive” throughout.
`Cn1ncc(Cl)c1-c1cc(C(=O)N[C@H](CN)Cc2ccc(F)c(F)c2)oc1Cl`: the Potency entry in experiment [1] and in experiment [2] was “inactive” in each case.
Turning to `O=C(O)C1=CO[C@@H](O[C@@H]2O[C@H](CO)[C@@H](O)[C@H](O)[C@H]2O)[C@@H]2C(CO)=CC[C@H]12`, the Potency result in experiment [1] and in experiment [2] was “inactive” each time.
On to `O=C(Nc1cccc(C(F)(F)F)c1)Nc1ccc(Br)cc1-c1nn[nH]n1`, for which the Potency was 3.16 µM (active) in experiment [1] and 17.8 µM (active) in experiment [2].
In the same order, the values of `CCOC(=O)C1(CCOc2ccccc2)CCN(Cc2ccc(O)c(Cl)c2)CC1` are “inactive” and “inactive”.
Taken in the same sequence, the figures for `CC(=O)NCc1cccc(OC[C@@H](O)CNCCc2ccc(NS(=O)(=O)c3ccccc3)cc2)c1` were “inactive” and “inactive”.
Taken in the same sequence, the figures for `CN(C)C(CCOc1cccc2ccccc12)c1ccccc1` (configuration not stated) were “inactive” and “inactive”.
For `C=C(C)C(=O)OC1CC(CO)CCC/C(CO)=C/C2OC(=O)C(=C)C21` (configuration not stated), the Potency entry in experiment [1] and in experiment [2] was “inactive” throughout.
For the compound `COc1cc(O)cc(/C=C/c2cccc(O)c2)c1`, the Potency result in experiment [1] and in experiment [2] was “inactive” each time.
